Reference: the supplement of paper PMC6411743
± gives the standard deviation of the averaged measurements. About 5,400 targets were measured; listed, in parts, are those with the largest changes and a random draw of the rest.

Compound: Nc1nc2c(ncn2[C@@H]2O[C@H](COP(=O)(O)OP(=O)(O)OP(=O)(O)O)[C@@H](O)[C@H]2O)c(=O)[nH]1 [guanosine triphosphate]
Experiment: NP40-soluble protein abundance relative to vehicle (solubility fold change) (ratio); higher = more soluble protein in presence of GTP
Outline: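 Jurkat crude lysate (Dounce-homogenised) was treated with eight concentrations from 0.1 to 10 mM for 10 min at room temperature, then 3 min at 37 °C. It was solubilised with 0.8% NP40 and benzonase (60 min, 4 °C) and ultracentrifuged, and the supernatant was TMT-labelled for LC-MS/MS. Intensities were vsn-normalised, and the value is the fold change against the NP40-processed vehicle per replicate, from three independent experiments.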

Sequence of UniProt Q9Y421 (Q9Y421 whole entry, one chain of several): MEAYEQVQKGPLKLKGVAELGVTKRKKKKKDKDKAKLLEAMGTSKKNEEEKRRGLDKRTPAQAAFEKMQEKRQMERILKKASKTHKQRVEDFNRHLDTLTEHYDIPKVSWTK
Sequence of UniProt P05114 (P05114 whole entry): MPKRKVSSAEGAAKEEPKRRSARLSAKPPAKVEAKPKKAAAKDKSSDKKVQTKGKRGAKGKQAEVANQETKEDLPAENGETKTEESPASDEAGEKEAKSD
Sequence of UniProt P30405 (P30405 whole entry): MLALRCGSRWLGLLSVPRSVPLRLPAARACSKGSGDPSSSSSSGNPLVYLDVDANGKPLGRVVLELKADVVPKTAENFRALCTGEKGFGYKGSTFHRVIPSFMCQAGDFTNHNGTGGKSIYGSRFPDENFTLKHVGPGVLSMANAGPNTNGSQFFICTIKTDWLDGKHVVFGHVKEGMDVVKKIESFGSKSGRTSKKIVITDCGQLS
Sequence of UniProt P00387 (P00387 whole entry): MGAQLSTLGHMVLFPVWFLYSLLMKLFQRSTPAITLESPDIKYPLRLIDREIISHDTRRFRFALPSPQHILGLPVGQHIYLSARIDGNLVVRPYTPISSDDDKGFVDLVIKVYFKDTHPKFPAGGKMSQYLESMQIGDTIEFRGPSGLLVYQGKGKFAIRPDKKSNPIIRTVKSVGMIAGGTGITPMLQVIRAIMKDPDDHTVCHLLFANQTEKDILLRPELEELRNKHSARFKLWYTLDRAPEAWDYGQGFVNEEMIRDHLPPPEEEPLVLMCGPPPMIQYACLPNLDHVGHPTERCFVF
Sequence of UniProt P41091 (P41091 whole entry): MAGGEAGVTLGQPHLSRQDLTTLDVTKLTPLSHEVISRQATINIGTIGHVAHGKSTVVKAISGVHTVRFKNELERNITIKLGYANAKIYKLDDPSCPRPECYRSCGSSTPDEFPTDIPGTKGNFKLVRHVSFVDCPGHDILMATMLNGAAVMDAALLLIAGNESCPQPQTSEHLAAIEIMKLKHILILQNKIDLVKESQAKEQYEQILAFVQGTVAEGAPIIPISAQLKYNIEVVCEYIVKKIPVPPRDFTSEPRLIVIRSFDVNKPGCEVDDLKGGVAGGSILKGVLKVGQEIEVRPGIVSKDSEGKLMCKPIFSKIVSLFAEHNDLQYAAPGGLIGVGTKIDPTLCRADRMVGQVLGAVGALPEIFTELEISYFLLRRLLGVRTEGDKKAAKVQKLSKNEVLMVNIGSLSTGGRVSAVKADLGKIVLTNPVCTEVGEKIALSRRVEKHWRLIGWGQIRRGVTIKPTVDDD
Sequence of UniProt O14776 (O14776 whole entry): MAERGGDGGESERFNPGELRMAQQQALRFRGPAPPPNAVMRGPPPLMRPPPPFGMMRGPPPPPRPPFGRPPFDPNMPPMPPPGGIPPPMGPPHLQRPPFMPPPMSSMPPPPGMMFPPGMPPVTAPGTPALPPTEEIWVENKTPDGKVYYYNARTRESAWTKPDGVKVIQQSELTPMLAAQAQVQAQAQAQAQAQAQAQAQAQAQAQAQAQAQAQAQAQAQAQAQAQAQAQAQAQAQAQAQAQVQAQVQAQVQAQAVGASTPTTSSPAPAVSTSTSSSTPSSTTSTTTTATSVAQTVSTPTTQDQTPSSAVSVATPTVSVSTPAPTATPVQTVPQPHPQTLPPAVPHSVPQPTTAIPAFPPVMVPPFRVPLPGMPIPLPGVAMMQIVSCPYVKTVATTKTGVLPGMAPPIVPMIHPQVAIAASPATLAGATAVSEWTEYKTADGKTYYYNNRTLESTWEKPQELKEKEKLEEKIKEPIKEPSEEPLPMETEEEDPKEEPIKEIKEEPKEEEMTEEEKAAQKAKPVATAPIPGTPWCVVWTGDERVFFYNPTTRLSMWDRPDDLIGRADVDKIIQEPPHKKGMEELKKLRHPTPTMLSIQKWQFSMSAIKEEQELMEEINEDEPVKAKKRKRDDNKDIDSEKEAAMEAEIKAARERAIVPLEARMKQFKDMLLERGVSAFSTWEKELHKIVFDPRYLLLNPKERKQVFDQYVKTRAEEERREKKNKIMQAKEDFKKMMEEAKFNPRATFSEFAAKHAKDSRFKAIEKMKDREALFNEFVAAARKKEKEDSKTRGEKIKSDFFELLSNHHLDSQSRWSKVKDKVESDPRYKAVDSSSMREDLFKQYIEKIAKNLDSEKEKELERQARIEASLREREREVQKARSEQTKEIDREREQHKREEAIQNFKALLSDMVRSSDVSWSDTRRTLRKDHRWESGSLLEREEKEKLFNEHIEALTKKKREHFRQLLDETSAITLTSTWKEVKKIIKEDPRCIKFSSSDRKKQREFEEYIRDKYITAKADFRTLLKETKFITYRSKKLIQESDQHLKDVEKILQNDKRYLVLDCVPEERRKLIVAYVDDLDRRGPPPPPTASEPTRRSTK
Sequence of UniProt P30622 (P30622 whole entry): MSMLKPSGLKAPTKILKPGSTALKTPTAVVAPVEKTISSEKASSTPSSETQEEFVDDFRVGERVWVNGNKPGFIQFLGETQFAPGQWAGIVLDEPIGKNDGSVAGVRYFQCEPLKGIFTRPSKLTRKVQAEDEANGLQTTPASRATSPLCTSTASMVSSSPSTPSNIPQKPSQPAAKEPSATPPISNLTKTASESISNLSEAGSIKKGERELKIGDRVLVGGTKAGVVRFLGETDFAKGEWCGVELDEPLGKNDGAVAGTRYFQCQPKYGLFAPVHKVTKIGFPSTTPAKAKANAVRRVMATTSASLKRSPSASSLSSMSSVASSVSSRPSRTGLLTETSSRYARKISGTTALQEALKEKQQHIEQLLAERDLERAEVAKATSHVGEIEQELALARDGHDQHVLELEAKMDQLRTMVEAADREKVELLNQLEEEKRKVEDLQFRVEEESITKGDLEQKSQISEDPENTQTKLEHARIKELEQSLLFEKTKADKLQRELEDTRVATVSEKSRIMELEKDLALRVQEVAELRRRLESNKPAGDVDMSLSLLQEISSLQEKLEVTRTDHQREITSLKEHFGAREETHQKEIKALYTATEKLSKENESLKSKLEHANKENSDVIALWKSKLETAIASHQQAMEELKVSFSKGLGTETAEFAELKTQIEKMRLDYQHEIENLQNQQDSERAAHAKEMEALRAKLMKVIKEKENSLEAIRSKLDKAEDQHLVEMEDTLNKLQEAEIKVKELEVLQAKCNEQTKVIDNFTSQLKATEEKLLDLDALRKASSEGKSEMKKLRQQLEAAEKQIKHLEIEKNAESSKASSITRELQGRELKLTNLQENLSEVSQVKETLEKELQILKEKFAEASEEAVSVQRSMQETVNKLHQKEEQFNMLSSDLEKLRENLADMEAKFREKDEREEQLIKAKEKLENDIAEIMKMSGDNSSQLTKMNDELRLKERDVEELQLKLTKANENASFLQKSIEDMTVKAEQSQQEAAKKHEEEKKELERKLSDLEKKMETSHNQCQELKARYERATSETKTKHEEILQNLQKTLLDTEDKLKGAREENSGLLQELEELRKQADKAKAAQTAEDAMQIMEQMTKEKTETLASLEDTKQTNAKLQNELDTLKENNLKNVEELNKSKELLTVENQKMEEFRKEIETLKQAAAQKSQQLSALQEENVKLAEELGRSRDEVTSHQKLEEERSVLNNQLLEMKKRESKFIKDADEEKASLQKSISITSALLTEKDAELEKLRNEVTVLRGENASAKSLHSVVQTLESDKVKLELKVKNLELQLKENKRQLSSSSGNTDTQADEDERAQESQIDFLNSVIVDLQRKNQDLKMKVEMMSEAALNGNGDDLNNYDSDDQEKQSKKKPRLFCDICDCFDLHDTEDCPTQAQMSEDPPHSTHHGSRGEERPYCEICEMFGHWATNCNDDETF
Sequence of UniProt O43760 (O43760 whole entry): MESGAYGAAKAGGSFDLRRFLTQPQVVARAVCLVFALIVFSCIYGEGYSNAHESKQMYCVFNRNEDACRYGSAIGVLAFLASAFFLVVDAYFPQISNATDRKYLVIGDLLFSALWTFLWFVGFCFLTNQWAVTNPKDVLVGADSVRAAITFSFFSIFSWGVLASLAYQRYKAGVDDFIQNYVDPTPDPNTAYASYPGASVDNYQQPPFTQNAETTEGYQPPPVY
Sequence of UniProt P28070 (P28070 whole entry): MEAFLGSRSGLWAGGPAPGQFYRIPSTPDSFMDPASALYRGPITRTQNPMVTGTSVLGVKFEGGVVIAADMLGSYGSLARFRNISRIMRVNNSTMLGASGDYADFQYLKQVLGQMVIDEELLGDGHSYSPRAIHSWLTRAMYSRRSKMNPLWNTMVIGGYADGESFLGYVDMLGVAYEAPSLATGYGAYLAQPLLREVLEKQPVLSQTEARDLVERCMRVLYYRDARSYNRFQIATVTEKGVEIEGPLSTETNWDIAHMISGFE
Sequence of UniProt O95232 (O95232 whole entry, one chain of several): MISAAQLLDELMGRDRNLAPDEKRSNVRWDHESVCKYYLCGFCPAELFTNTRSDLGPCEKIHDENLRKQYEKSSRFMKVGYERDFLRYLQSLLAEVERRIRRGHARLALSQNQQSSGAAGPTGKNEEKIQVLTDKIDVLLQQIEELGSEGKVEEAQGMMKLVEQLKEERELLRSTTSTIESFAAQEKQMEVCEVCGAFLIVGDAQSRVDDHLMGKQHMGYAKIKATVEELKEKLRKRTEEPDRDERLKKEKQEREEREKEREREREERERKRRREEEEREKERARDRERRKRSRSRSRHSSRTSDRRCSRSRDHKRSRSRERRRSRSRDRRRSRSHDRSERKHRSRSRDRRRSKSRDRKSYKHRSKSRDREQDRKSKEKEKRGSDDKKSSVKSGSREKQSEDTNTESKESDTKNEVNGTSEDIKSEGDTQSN
Sequence of UniProt O43324 (O43324 whole entry): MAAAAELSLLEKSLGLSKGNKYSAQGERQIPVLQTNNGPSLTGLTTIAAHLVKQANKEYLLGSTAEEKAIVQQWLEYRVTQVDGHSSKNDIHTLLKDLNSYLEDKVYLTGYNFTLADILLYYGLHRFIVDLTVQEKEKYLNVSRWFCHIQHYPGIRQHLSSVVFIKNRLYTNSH
Sequence of UniProt P17096 (P17096 whole entry): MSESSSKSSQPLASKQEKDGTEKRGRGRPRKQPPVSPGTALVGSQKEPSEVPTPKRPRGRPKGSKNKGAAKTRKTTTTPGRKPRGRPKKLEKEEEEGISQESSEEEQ

Target	NP40-soluble protein abundance (concentration: 0.1mM)	NP40-soluble protein abundance (concentration: 0.5mM)	NP40-soluble protein abundance (concentration: 1mM)	NP40-soluble protein abundance (concentration: 2mM)	NP40-soluble protein abundance (concentration: 4mM)	NP40-soluble protein abundance (concentration: 6mM)	NP40-soluble protein abundance (concentration: 8mM)	NP40-soluble protein abundance (concentration: 10mM)
UniProt O75582|A0A0A0MQV2	1.05 ± 0.079	1.06 ± 0.059	0.965 ± 0.044	0.965 ± 0.068	0.979 ± 0.083	0.965 ± 0.056	0.934 ± 0.031	0.912 ± 0.044
K7EIY1|Q9Y421 (UniProt Q9Y421)	1.045 ± 0.0048	0.987 ± 0.15	1.07 ± 0.11	1.14 ± 0.14	1.25 ± 0.12	1.21 ± 0.2	1.24 ± 0.11	1.37 ± 0.088
ZBTB24 (UniProt O43167)	1.09 ± 0.18	1.09 ± 0.2	1.02 ± 0.21	1.05 ± 0.2	1.06 ± 0.24	0.976 ± 0.11	1 ± 0.053	1.08 ± 0.14
EIF2S3 (UniProt P41091)	1.02 ± 0.024	1.05 ± 0.045	0.967 ± 0.015	0.98 ± 0.071	0.981 ± 0.04	0.995 ± 0.038	0.956 ± 0.025	0.931 ± 0.065
UniProt P30622|P30622-1	0.996 ± 0.068	1 ± 0.086	1.01 ± 0.08	0.97 ± 0.11	0.953 ± 0.076	0.954 ± 0.069	1 ± 0.088	1.01 ± 0.11
UniProt O95793|O95793-2	0.997 ± 0.045	1.02 ± 0.044	1.1 ± 0.079	1.18 ± 0.076	1.33 ± 0.11	1.42 ± 0.13	1.54 ± 0.2	1.82 ± 0.31
UniProt O14776|O14776-2	0.97 ± 0.042	0.962 ± 0.056	0.979 ± 0.047	0.953 ± 0.083	0.989 ± 0.079	1.01 ± 0.084	1.05 ± 0.05	1.04 ± 0.071
UniProt P17812	1.04 ± 0.085	1.03 ± 0.089	0.924 ± 0.05	0.916 ± 0.096	0.904 ± 0.077	0.883 ± 0.076	0.864 ± 0.041	0.819 ± 0.086
UniProt P12931|P12931-2	1.05 ± 0.05	1.05 ± 0.063	0.955 ± 0.018	0.9845 ± 0.0092	0.905 ± 0.063	0.896 ± 0.015	0.894 ± 0.052	0.837 ± 0.074
H2AFX (UniProt P16104)	0.94 ± 0.014	0.955 ± 0.036	1.07 ± 0.068	1.13 ± 0.075	1.2 ± 0.088	1.48 ± 0.16	1.44 ± 0.13	2.26 ± 0.46
EEF1E1 (UniProt O43324)	1.05 ± 0.28	0.987 ± 0.27	1.24 ± 0.41	1.43 ± 0.46	1.41 ± 0.44	1.39 ± 0.45	1.22 ± 0.39	1.31 ± 0.55
LGALS1 (UniProt P09382)	0.889 ± 0.036	0.886 ± 0.037	0.885 ± 0.042	0.789 ± 0.055	0.813 ± 0.11	0.822 ± 0.067	0.821 ± 0.03	0.809 ± 0.055
SFPQ (UniProt P23246)	0.998 ± 0.053	0.989 ± 0.086	1.03 ± 0.13	1.23 ± 0.14	1.61 ± 0.22	1.85 ± 0.28	2 ± 0.35	2.04 ± 0.36
UniProt P00387|P00387-2|P00387-3	1.11 ± 0.13	1.1 ± 0.14	0.945 ± 0.11	0.947 ± 0.15	0.938 ± 0.14	0.925 ± 0.14	0.882 ± 0.1	0.853 ± 0.14
UniProt O75554|O75554-2	1.01 ± 0.045	1.07 ± 0.1	1.08 ± 0.083	1.05 ± 0.12	1.04 ± 0.059	1.09 ± 0.12	1.12 ± 0.072	1.06 ± 0.034
TOMM40 (UniProt O96008)	1.01 ± 0.045	1.04 ± 0.031	0.953 ± 0.041	0.967 ± 0.018	0.946 ± 0.043	0.936 ± 0.037	0.939 ± 0.077	0.905 ± 0.061
CBR3 (UniProt O75828)	1.15 ± 0.032	1.21 ± 0.11	1.11 ± 0.029	1.06 ± 0.082	1.04 ± 0.082	0.936 ± 0.091	1.08 ± 0.22	1.09 ± 0.11
UniProt O94906|O94906-2	1.06 ± 0.055	1.17 ± 0.086	1.26 ± 0.17	1.42 ± 0.27	1.66 ± 0.44	1.91 ± 0.46	2.23 ± 0.58	2.34 ± 0.6
UniProt O43760|O43760-2	0.957 ± 0.086	0.909 ± 0.12	0.911 ± 0.076	0.915 ± 0.083	0.908 ± 0.088	0.852 ± 0.11	0.843 ± 0.15	0.884 ± 0.091
PPIF (UniProt P30405)	0.881 ± 0.08	0.902 ± 0.067	0.863 ± 0.064	0.876 ± 0.078	0.853 ± 0.091	0.868 ± 0.087	0.836 ± 0.11	0.887 ± 0.079
J3KPP4|O95232|H0YA81 (UniProt O95232)	1.13 ± 0.027	1.45 ± 0.062	1.54 ± 0.1	1.54 ± 0.095	1.56 ± 0.12	1.63 ± 0.13	1.72 ± 0.19	1.74 ± 0.18
CDC34 (UniProt P49427)	1.69 ± 0.2	1.07 ± 0.037	1.79 ± 0.077	1.15 ± 0.11	1.16 ± 0.092	1.12 ± 0.1	1.01 ± 0.078	1.06 ± 0.084
PARP1 (UniProt P09874)	1.02 ± 0.026	1.05 ± 0.034	1.05 ± 0.033	1.15 ± 0.052	1.31 ± 0.069	1.43 ± 0.054	1.47 ± 0.043	1.5 ± 0.028
PSMB4 (UniProt P28070)	0.926 ± 0.12	1.01 ± 0.11	0.939 ± 0.11	1.04 ± 0.14	1.05 ± 0.21	1.03 ± 0.22	0.945 ± 0.14	0.976 ± 0.14
HMGN1 (UniProt P05114)	1.26 ± 0.29	1.29 ± 0.33	1.39 ± 0.48	1.52 ± 0.48	1.34 ± 0.34	1.83 ± 0.67	1.66 ± 0.36	1.8 ± 0.33
UniProt P17096|P17096-2	1.06 ± 0.062	1.06 ± 0.12	1.21 ± 0.081	1.33 ± 0.12	1.37 ± 0.14	1.69 ± 0.3	1.55 ± 0.21	2.02 ± 0.076
ZKSCAN1 (UniProt P17029)	0.9748 ± 0.0051	0.986 ± 0.034	0.987 ± 0.047	0.958 ± 0.024	0.963 ± 0.015	0.978 ± 0.026	1 ± 0.075	0.993 ± 0.041
STMN1 (UniProt P16949)	0.911 ± 0.0092	0.899 ± 0.048	0.994 ± 0.014	0.909 ± 0.042	0.85 ± 0.069	0.935 ± 0.1	0.971 ± 0.089	0.995 ± 0.041
UniProt P23025|F2Z2T2	1.07 ± 0.044	1.08 ± 0.049	1.21 ± 0.054	1.02 ± 0.1	1.05 ± 0.074	1.08 ± 0.14	1.12 ± 0.028	1.08 ± 0.097
